# According to PubChem BioAssay AID504843 (Broad Institute, 2011):
# The whole screen tested about 1,200 compounds, of which about 360 (30%) were called active. How the calls were made is not given here. Not all results are given here. Entries with a potency or affinity are not part of this list.
# Assay: bacterial growth inhibition, dose response, counter-screen, BacTiter-Glo luminescence, cherry-picked samples (AID 504843);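 further: growth measured after 8 h incubation at 30 °C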
# Conditions: BacTiter-Glo ATP luminescence; series mostly up to 15 µM
row,SMILES,outcome
1,Cn1c(SCC(=O)NCc2cccs2)nnc1-c1ccc(S(=O)(=O)N2CCCC2)cc1,inactive
2,CN(C)S(=O)(=O)c1cccc(NC(=O)C2CCN(S(=O)(=O)c3cccs3)CC2)c1,inactive
3,CCCCn1c(N)c(N(CC)C(=O)c2ccc(Cl)c(Cl)c2)c(=O)[nH]c1=O,inactive
4,CCCCCN(C(=O)CCC(=O)OCC(=O)N(C)Cc1ccc(C)cc1)c1c(N)n(CCCC)c(=O)[nH]c1=O,inactive
5,CC1(C)CC(NC(=O)c2ccc(-c3ccc([N+](=O)[O-])cc3)o2)CC(C)(C)N1,inactive
6,CC(O)(CC(=O)CC(=O)c1ccccc1)c1ccccc1 (stereo not given),inactive
7,COc1ccc(C2CC(=O)c3cnc(NC(=O)c4ccccc4)nc3C2)c(OC)c1 (stereo not given),inactive
8,S=c1[nH]nc(-c2cccnc2)n1C1CCCCC1,inactive
9,COCc1cc(=O)[nH]c2cc(NC(=O)C(F)(F)F)c(C)cc12,inactive
10,CCOc1ccccc1C1C(C(N)=O)=C(C)Nc2nc(-c3ccccc3Cl)nn21 (stereo not given),inactive
11,COc1ccc(C2C(C#N)=C(N)Oc3c2sc2nc(C)cc(C)c32)cc1 (stereo not given),inactive
12,Cc1ccc2cccc(OCC(=O)N3CCc4ccccc43)c2n1,inactive
13,Cc1cc(-n2c(C)cc(C(=O)COc3cccnc3[N+](=O)[O-])c2C)no1,inactive
14,CC(C)C[C@H]1C(=O)N2CCC[C@H]2[C@]2(O)O[C@](NC(=O)[C@@H]3C=C4c5cccc6[nH]c(Br)c(c56)CC4N(C)C3)(C(C)C)C(=O)N12 (stereo not given in full),inactive
15,CCC(C)OC1OC(CO)C(O)C(O)C1NC(C)=O (stereo not given),inactive
16,Cc1ccc(C(=O)N/C(=C\c2ccc(C(C)C)cc2)C(=O)NCCCN2CCOCC2)cc1,inactive
17,CC(C)OC(=O)c1c(NC(=O)c2ccco2)sc2c1CCCC2,inactive
18,COc1ccc(S(=O)(=O)N2CCCOC2CNC(=O)C(=O)NCCCN2CCOCC2)cc1 (stereo not given),inactive
19,CCOC(=O)c1c(NC(=O)CCC(=O)O)sc2c1CC(C)(C)OC2,inactive
20,Cc1cc(NC(=O)C2CC2)ccc1NC(=O)c1cccs1,inactive
21,O=C1OCc2ccc(NC(=O)C3CC3)cc21,inactive
22,COc1ccc(-c2nc(C#N)c(NCC3CCCO3)o2)cc1OC (stereo not given),inactive
23,CCOC(=O)CSc1cc(CS(C)(=O)=O)nc(-c2ccccn2)n1,inactive
24,CC1CCN(CC[C@H]2CCCN2S(=O)(=O)c2cccc(O)c2)CC1,inactive
25,Cc1ccc(C(=O)c2cnc3ccccc3c2-c2ccccc2)cc1,inactive
26,CN(C)CCCNC(=O)C(=O)NCC1CCCO1 (stereo not given),inactive
27,CN(C(=O)c1cc2sccc2n1C)C1CCCCC1,inactive

row,SMILES,outcome
1,Cc1nn(Cc2ccccc2)c(C)c1NC(=O)c1noc2c1CCc1ccccc1-2,inactive
2,Cc1ccc(Cn2nc(C)c(NC(=O)c3cc(C)no3)c2C)cc1,inactive
3,O=C(NCCc1ccccc1)c1n[nH]c2ccccc12,inactive
4,O=C(CCCc1ccccc1)Nc1ccc2c(c1)OCCO2,inactive
5,Cc1ccc(-n2c3nc(=O)[nH]c(=O)c-3cc3c(C)nn(-c4ccccc4)c32)c(C)c1,inactive
6,N#Cc1cn(CC(=O)N2CCCc3ccccc32)c2ccccc12,inactive
7,CC1CCc2nc(N)c(C#N)c(-c3ccncc3)c2C1 (stereo not given),inactive
8,COc1ccc(-c2ccc(-c3noc(-c4ccccc4OC)n3)c(OC)n2)cc1,inactive
9,CC(C)c1cc(C(=O)NCc2ccco2)no1,inactive
10,CCN(CC)S(=O)(=O)c1ccc(S(=O)(=O)Nc2ccc3c(c2)oc2ccccc23)cc1,inactive
11,C/C(=C\C(=O)OCCCCCCCCC(=O)O)C[C@@H]1OC[C@H](C[C@@H]2O[C@H]2[C@@H](C)[C@H](C)O)[C@@H](O)[C@H]1O,inactive
12,COc1ccc(S(=O)(=O)N(C)C)cc1NC(=O)CSc1nnc(-c2cccnc2)o1,inactive
13,CC1=CC(C)(C)N2C(=O)C3(C(C#N)=C(N)OC4=C3C(=O)CCC4)c3c(C)c(C)cc1c32 (stereo not given),inactive
14,CC1(C)CC(=O)C=C(NCCN2CCN(C(=O)Nc3ccccc3)CC2)C1,inactive
15,COCCCN=C(c1ccco1)n1c(=S)nc(-c2ccco2)n(CCCOC)c1=S,inactive
16,CSc1ccccc1NC(=O)CN(C)CC(=O)Nc1ccc(S(=O)(=O)N2CCCC2)cc1,inactive
17,O=C(COc1ccc([N+](=O)[O-])cc1)Nc1cc(S(=O)(=O)N2CCCCC2)ccc1N1CCCCC1,inactive
18,Cc1c(C)c2c(C)nn(-c3ccccc3)c2[nH]c1=O,inactive
19,CC(C)C(c1nnnn1C1CCCC1)N1CCC(C(N)=O)CC1 (stereo not given),inactive
20,Cc1ccc(-n2nnnc2-c2cnc3cc4c(cc3c2C)OCO4)cc1,inactive
21,O=C(Cc1ccccc1Cl)c1ccccc1,inactive
22,O=C(NCc1ccccn1)C1CC(c2ccccc2O)=NO1 (stereo not given),inactive
23,COc1cc2cc(CN(CCO)S(=O)(=O)c3ccccc3Cl)c(=O)[nH]c2cc1OC,inactive
24,COC(=O)Nc1ccc2c(c1)N(C(=O)CCN1CCOCC1)c1ccccc1S2,inactive
25,CC(C)(C)OC(=O)N(CCc1ccccc1)Cc1cccc(OCc2cccc(NC(=O)/C=C/c3ccccc3)c2)c1,inactive
26,CCc1ccc(N2CC34C=CC(O3)C(C(=O)OC(C)C)C4C2=O)cc1 (stereo not given),inactive
27,Cc1nnc(SCc2ccccc2CSc2nnc(C)s2)s1,inactive

row,SMILES,outcome
1,Cc1onc(-c2ccccc2)c1C(=O)NCc1ccc(F)cc1,inactive
2,Cc1onc(-c2c(F)cccc2Cl)c1C(=O)Nc1sc2c(c1C#N)CCC(C(C)(C)C)C2 (stereo not given),inactive
3,Cn1c(C(=O)NCc2cccs2)cc2c(=O)n(C)c3ccccc3c21,inactive
4,CCCOc1ccc(/C(O)=C2/C(=O)C(=O)N(CCN(C)C)C2c2ccc(O)c(OC)c2)cc1 (stereo not given),inactive
5,COC(=O)CSc1ccc(C#N)c(SCC(=O)OC)c1,inactive
6,CCN(CC)C(=O)C1=C(C)NC(=O)NC1c1c(F)cccc1Cl (stereo not given),inactive
7,CCOC(=O)C1=C(C)NC(=S)NC1c1cc(C)sc1C (stereo not given),inactive
8,Nc1ccc2c(c1)-c1ccccc1S(=O)(=O)N2,inactive
9,CCCOc1cccc(C(=O)Nc2ccc(Br)cc2F)c1,inactive
10,CCOC(=O)c1ccccc1-n1nnnc1C,inactive
11,O=C(CNc1ccc(Cl)cc1)c1ccc(Br)cc1,inactive
12,COc1ccc(-c2cc(C(=O)Oc3ccc([N+](=O)[O-])cc3)c3ccccc3n2)cc1,inactive
13,COC(=O)COc1cc2ccccc2cc1C(=O)Nc1ccccc1,inactive
14,CCc1ccc(C(=O)Nc2ccc(S(=O)(=O)Nc3nc(C)cc(C)n3)cc2)o1,inactive
15,O=S(=O)(/N=C(/Nc1ccccc1)c1ccccc1)c1cccs1,inactive
16,CCO[C@@H]1OC(C(=O)O)=C[C@H](C)[C@H]1CCCO,inactive
17,O=C(O)C1(C(=O)O)CCC1,inactive
18,Cc1occc1C(=O)NCc1cccc(CNC(=O)c2ccoc2C)c1,inactive
19,O=C(Cn1cc(C(F)(F)F)ccc1=O)OCC(=O)c1ccc[nH]1,inactive
20,COc1ccc(-c2[nH]nc3c2C(c2ccoc2)C(C#N)=C(N)O3)cc1 (stereo not given),inactive
21,COc1ccccc1N1CCN(C(=O)c2cc3c(=O)n4ccccc4nc3s2)CC1,inactive
22,COc1ccccc1-c1ccc(=O)n(CC(=O)Nc2ccc(C(=O)N3CCCC3)cc2)n1,inactive
23,COc1ccccc1C(=O)Nc1ccnn1C1CCN(Cc2cnn(C)c2)CC1,inactive
24,C=CCOc1ccccc1CN1CCC(n2nccc2NC(=O)C2CC2)CC1,inactive
25,N#Cc1ccccc1S(=O)(=O)N1CCN(CC(=O)Nc2ccnn2C2CCCC2)CC1,inactive
26,C[C@H]1CN([C@@H](C)CO)C(=O)c2cccc(NS(=O)(=O)c3ccc(F)cc3)c2O[C@H]1CN(C)Cc1ccc(Cl)c(Cl)c1,inactive
27,CNC(=O)CN(c1ccc(C(C)C)cc1)S(C)(=O)=O,inactive

row,SMILES,outcome
1,CC1CCN(C(=O)C2(NC(=O)Nc3cccc(F)c3)CCCCC2)CC1,inactive
2,CCOc1ccc(NC(=O)c2cccc(OC(=S)N3CCC(C)CC3)c2)cc1,inactive
3,Cc1nc2ccc(C(=O)Nc3ccc4nc[nH]c4c3)cc2[nH]1,inactive
4,O=C(N[C@@H](Cc1ccccc1)C(=O)NC1CC1)c1ccc(Cl)cc1,inactive
5,CN1C(=O)N(C)C2(c3ccccc3)NC(=O)NC12c1ccccc1 (stereo not given),inactive
6,O=C(CC1SCCNC1=O)Nc1cccc(Cl)c1 (stereo not given),inactive
7,COC(=O)CN1C(=O)N/C(=C/c2ccccc2OC)C1=O,inactive
8,Nc1nnc(-c2ccc(F)cc2)s1,inactive
9,CC(C)c1nnc(NC(=O)CCS(=O)(=O)Cc2ccccc2)s1,inactive
10,O=C(CSc1nnc(-c2ccncc2)s1)Nc1ccc(Cl)c(C(=O)O)c1,inactive
11,O=C(COc1ccc2c3c(c(=O)oc2c1)CCCC3)NCc1ccncc1,inactive
12,O=C(O)CCC(=O)Nc1sc2c(c1C(=O)Nc1cccc3ccccc13)CCCCC2,inactive
13,O=C(NCc1ccc(Cl)cc1)c1cccc(NC2=NC3CS(=O)(=O)CC3S2)c1 (stereo not given),inactive
14,Cc1onc(C(=O)NCc2ccc(F)cc2)c1[N+](=O)[O-],inactive
15,O=C(COc1ccc2c3c(c(=O)oc2c1)CCCC3)NCC(O)c1ccccc1 (stereo not given),inactive
16,COc1ccc2c3c(c(=O)oc2c1OCC(N)=O)CCCC3,inactive
17,Cc1ccc2c(CC(=O)Nc3ccc(N4CCN(C)CC4)cc3C)coc2c1,inactive
18,CCOCCCNC(=S)NCCNc1nc2ccc(C)cc2cc1C#N,inactive
19,COc1cc(C(=O)NC(c2ccccc2)c2ccccc2)cc(OC)c1C,inactive
20,O=C(Cn1c(=O)n(-c2ccc(F)cc2)c(=O)c2sccc21)NC1CCCCC1,inactive
21,O=C(NNc1ncnc2c1cnn2-c1ccccc1)c1cccs1,inactive
22,CC(C)S(=O)(=O)C1=NSC2=NC(=O)/C(=C\c3ccc(-c4cccc(C(=O)O)c4)o3)C(=N)N21,inactive
23,CCc1nc2cc3sc(CC)nc3cc2s1,inactive
24,O=C(CCNc1n[nH]c(=O)[nH]c1=O)N1CCCCC1,inactive
